Drawing on PubChem BioAssay (Tox21), this text covers Potency and fluorescence, % of fluorescent control for 17 compounds.

Unmarked numbers belong to inactive results. Where a call stands in place of a potency, no number is given. Calls of active or inactive are those of the source. Calls come from the whole dose curve; as a rule, active = well fitted curve in the direction sought with a large enough effect in the repeat runs; inconclusive = weak or mixed curves; inactive = flat fitted curve, though single readings scatter.

This experiment is described as follows: qHTS assay to test for compound auto fluorescence at 460 nm (blue) in HepG2 cells (AID 720687). Particulars: autofluorescence 405/460 nm, 1 h; series mostly up to 91.3 µM. The method, boiled down:
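Blue-channel autofluorescence (Ex/Em 405/460 nm, triamterene-equivalent) was measured after 1 hr compound exposure at 37 C, 5% CO2. Cells were HepG2, plated overnight at 37 C in MEM plus 10% FBS.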
For orientation: Quantitative high-throughput screening tests each substance at several concentrations.
`C=C(C)C(=O)OCCC(F)(F)C(F)(F)C(F)(F)C(F)(F)C(F)(F)C(F)(F)F`: the Potency result is “inactive”.
Still for that read-out and setting: with `COC1CCC=CO1` (configuration not stated) the entry was “inactive”.
The same measure, in the same setting: the entry for `CNCc1ccc(NC(=O)c2c[nH]c3c2C(=O)CCC3)cc1` is “inactive”.
On to `Cc1ccc(NC(=O)N(C)C)cc1NC(=O)N(C)C`, for which the Potency entry is “inactive”.
On the same count and under the same terms, with `N[C@@H](Cc1cc(I)c(O)c(I)c1)C(=O)O` the entry was “inactive”; with `CCC(C)(C)C(=O)O`, “inactive”.
Same read-out and setting: with `CNS(=O)(=O)c1cc(C(=O)N2CCC(CCN3C4CCC3CC(n3c(C)nc5ccccc53)C4)(c3cccc(F)c3)CC2)c(Cl)cc1F` (configuration not stated) the entry was “inactive”.
Take `O=[N+]([O-])c1ccc2ncccc2c1`: the Potency result is “inactive”.
On the same count and under the same terms, the entry for `C[C@@H]1[C@H](O)[C@@H](C)/C=C/C=C\C=C\C=C\C=C\C=C\C=C\[C@H](O[C@@H]2O[C@H](C)[C@@H](O)[C@H](N)[C@@H]2O)C[C@@H]2O[C@](O)(C[C@@H](O)C[C@@H](O)[C@H](O)CC[C@@H](O)C[C@@H](O)CC(=O)O[C@H]1C)C[C@H](O)[C@H]2C(=O)O` (stereo in doubt) is “inactive”; for `COc1cc(C(C)=O)ccc1OCCCN1CCC(c2noc3cc(F)ccc23)CC1` it is “inactive”.
With `CC(C)(C)NCC(O)COc1cccc2c1C[C@H](O)[C@H](O)C2` (some centres not stated), the fluorescence, % of fluorescent control is 0.0012% [at 18.6 µM].
Consider `Nc1ccn([C@H]2CS[C@@H](CO)O2)c(=O)n1`, for which the Potency entry is “inactive”.
The same measure, in the same setting: with `Cc1cc([N+](=O)[O-])ccc1N` the entry was “inactive”; with `CC1CCCO1` (configuration not stated), “inactive”; with `O=C1OC(=O)c2c(Br)c(Br)c(Br)c(Br)c21`, “inactive”.
Still for that read-out and setting: with `Oc1ccc2c(c1)Cc1ccccc1-2` the entry was “inactive”.
Still for that read-out and setting: the entry for `CC(C)COC(=O)c1ccc(O)cc1` is “inactive”.
